The values below come from PubChem BioAssay (EPA / NIEHS).

As a reminder, the AC50 is the concentration giving half of the maximal activity seen.

“And” between values parts separate entries of the source, which are not always exact repeats. Equal values may be shown once. Where a structure was tested more than once in an assay, its records may differ in their call. The source made the active and inactive calls. The calls were made as follows: active = hit-call score of the fitted dose curve at least 0.9, where 1 is the maximum; inactive = score below 0.9.

Read-out in the first assay: Macrophage colony-stimulating factor (MCSF), CSF1 (gene 1435)
As to the kind of experiment: BSK_hDFCGF_MCSF: BioMAP Diversity Plus: hDFCGF Assay for Macrophage colony-stimulating factor (MCSF) Biomarker Activity (AID 2283060). The note with it: primary human foreskin fibroblasts; actives raise or lower the signal. Summed up: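 M-CSF levels read by ELISA at 24 h post-dosing in human skin fibroblasts. Parallel cultures stained with SRB assessed cytotoxicity at the same time point; response fitted in both directions against the DMSO baseline.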
Take `CCC(C)(NC(=O)c1cc(Cl)c(C)c(Cl)c1)C(=O)CCl` (stereo not given): the AC50 was 3.56 µM (active).
Consider `COC(=O)c1ccccc1CS(=O)(=O)NC(=O)Nc1nc(OC)cc(OC)n1`, for which the outcome was inactive.
In the case of `COC(=O)c1ccccc1S(=O)(=O)NC(=O)Nc1nc(C)nc(OC)n1`, the outcome was inactive.
Take `CC(C)OC(=O)Nc1cccc(Cl)c1`: the result was inactive.
With `CCOc1nc(NC)nc(NC(=O)NS(=O)(=O)c2ccccc2C(=O)OC)n1`, the result was inactive.
As for `O=C(Nc1ccccc1)Nc1cnns1`, the outcome was inactive.
As for `CNC(=O)Oc1ccccc1OC(C)C`, the outcome was inactive.
`O=[N+]([O-])c1c(Cl)c(Cl)c(Cl)c(Cl)c1Cl`: the AC50 is 18 µM (active).

Read-out in another assay: not listed separately
As to the kind of experiment: BSK_hDFCGF_SRB: Viability Assessment in the BioMAP Diversity Plus: hDFCGF Assay (AID 2283061).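 Also: cells exposed to compound for 24 h before the read.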 The note with it: primary human foreskin fibroblasts. Put shortly:
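Viability was read as total protein: after 10% TCA fixation, wells were stained with 0.1% sulforhodamine B and read at 560 nm. Primary human foreskin fibroblasts were dosed for 24 h, with bidirectional fitting versus DMSO.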
Take `O=C(O)CCCOc1ccc(Cl)cc1Cl`: the outcome was inactive.
Regarding `O=C(O)C(F)(F)C(F)(F)C(F)(F)C(F)(F)C(F)(F)C(F)(F)C(F)(F)F`, the AC50 was 1.5 µM (active) and the outcome was inactive.
Regarding `COc1nn(CSP(=S)(OC)OC)c(=O)s1`, the result was inactive.
Take `CC1(c2ccc(Oc3ccccc3)cc2)OC(=O)N(Nc2ccccc2)C1=O` (stereo not given): the outcome was inactive.
Take `ClC1C(Cl)C(Cl)C(Cl)C(Cl)C1Cl` (stereo not given): the result was inactive.
On to `N#CN`, for which the outcome was inactive.
Same read-out and setting: then `COC(=O)c1ccccc1S(=O)(=O)NC(=O)N(C)c1nc(C)nc(OC)n1`, with “inactive”; and `O=C(NC(=O)c1c(F)cccc1F)Nc1ccc(OC(F)(F)C(F)OC(F)(F)F)c(Cl)c1` (stereo not given), with “inactive”; and `CNC(=O)/C=C(\C)OP(=O)(OC)OC`, with “inactive”.
On to `O=S(=O)(O)C(F)(F)C(F)(F)C(F)(F)C(F)(F)C(F)(F)C(F)(F)C(F)(F)C(F)(F)F`, for which the AC50 is 20 µM (active) and the result was inactive.
Turning to `COc1cc(OC)nc(NC(=O)NS(=O)(=O)c2cc(NC=O)ccc2C(=O)N(C)C)n1`, the outcome was inactive.
Consider `O=C(O)COc1ccc(Cl)cc1Cl`, for which the outcome was inactive.
With `CC1(C)C(C=C(Cl)Cl)C1C(=O)OC(C#N)c1ccc(F)c(Oc2ccccc2)c1` (stereo not given), the AC50 is 31.1 µM (active).
Turning to `CCN(CC)C(=O)SCc1ccc(Cl)cc1`, the outcome was inactive.
As to `Oc1cc(Cl)ccc1Oc1ccc(Cl)cc1Cl`, the AC50 was 13.1 µM (active) and 9.31 µM (active) and 17 µM (active).
Same read-out and setting: next, `C[C@H]1[C@H](c2ccc(Cl)cc2)SC(=O)N1C(=O)NC1CCCCC1`: 8.97 µM (active); `CC(C)(C)C(O)/C(=C\c1ccc(Cl)cc1Cl)n1cncn1` (stereo not given): 20 µM (active); `CCC(C)(NC(=O)c1cc(Cl)c(C)c(Cl)c1)C(=O)CCl` (stereo not given): 7.6 µM (active).
For `COC(=O)c1ccccc1CS(=O)(=O)NC(=O)Nc1nc(OC)cc(OC)n1`, the result was inactive.
Take `COC(=O)c1ccccc1S(=O)(=O)NC(=O)Nc1nc(C)nc(OC)n1`: the result was inactive.
As for `CC(C)OC(=O)Nc1cccc(Cl)c1`, the outcome was inactive.
On to `CCOc1nc(NC)nc(NC(=O)NS(=O)(=O)c2ccccc2C(=O)OC)n1`, for which the result was inactive.
With `O=C(Nc1ccccc1)Nc1cnns1`, the outcome was inactive.
Take `CNC(=O)Oc1ccccc1OC(C)C`: the outcome was inactive.
With `O=[N+]([O-])c1c(Cl)c(Cl)c(Cl)c(Cl)c1Cl`, the AC50 was 31 µM (active).
